Laboratory results: PubChem BioAssay (Tox21)
Several values for one entry are separate records, joined by “and”; a condition that tells them apart may be missing. Identical values can stand only once. Records with an inconclusive call do not appear. Unmarked numbers belong to inactive results. Activity calls are given as the source filed them. Calls come from the whole dose curve; as a rule, active = well fitted cell-killing curve with a large enough effect in the repeat runs; inconclusive = weak or mixed curves, or effect the other way; inactive = flat fitted curve, though single readings scatter.

Test: qHTS assay to identify small molecule agonists of the estrogen receptor beta (ER-beta) signaling pathway - cell viability counter screen (AID 1259380); note: nearly all actives have a fitted effect of over 30% in size
Details: ER-beta-bla HEK293T viability, CellTiter-Glo luminescence, 16 h; series mostly up to 92.4 µM; activity change, negative = cytotoxicity: at the top concentration
Description: National Center for Advancing Translational Sciences [NCATS]
NIH Chemical Genomics Center [NCGC]
U.S. Environmental Protection Agency [EPA]
National Institutes of Environmental Health Sciences [NIEHS]
National Toxicology Program [NTP]
U.S. Food and Drug Administration [FDA]
Estrogen receptor (ER), a nuclear hormone receptor, plays an important role in development, metabolic homeostasis and reproduction. Two subtypes of ER, ER-alpha and ER-beta, have similar expression patterns with some uniqueness in both types. Endocrine disrupting chemicals (EDCs) and their interactions with steroid hormone receptors like ER causes disruption of normal endocrine function. To identify the compounds that activate ER signaling, an ER beta-UAS-bla GripTite cell line (Life Technologies, Madison, WI, USA) containing a beta-lactamase reporter gene under the control of an UAS response element was used to screen Tox21 10K compound library. The cytotoxicity of the Tox21 compound library against the ER-beta-bla cell line was tested in parallel by measuring the cell viability using CellTiter-Glo assay in the same wells.
Tox21 Assay Protocol Summary:
ER-beta-UAS-bla HEK293T cells were dispensed at 2,000 cells/5 uL of assay medium containing 2% charcoal stripped FBS per well into black wall/clear-bottom 1536-well plates using a Multidrop Combi (ThermoFisher Scientific, Waltham, MA) dispenser. After the assay plates were incubated at a 37C and 5% CO2 for 6 hr, 23 nL of compounds dissolved in DMSO, positive controls or DMSO only was transferred to the assay plate by a Pintool station (Kalypsys, San Diego, CA). The plates were incubated at 37C and 5% CO2 for 16 hr. Then 1 uL of LiveBLAzerTM B/G FRET substrate was added using a BioRAPTR FRD (Flying Reagent Dispenser, Aurora Discovery, San Diego, CA) and then the plates were incubated at room temperature for 2 hours, and fluorescence intensity was measured by an Envision plate reader (PerkinElmer, Shelton, CT). For cell viability readout that measures cytotoxicity, 4 uL/well of CellTiter-Glo reagent was added into the assay plates using a FRD. After 30 min incubation at room temperature, the luminescence intensity in the plates was measured using a ViewLux (PerkinElmer) plate reader.
% is set by controls: 0 for no effect and ±100 for the full control effect; potency is the fitted concentration of half-maximal effect.

Structure (SMILES)	Potency	activity change, negative = cytotoxicity
CC(C)=CCOc1ccc(/C=C/C(=O)c2ccc(OCC=C(C)C)cc2OCC(=O)O)cc1	5.96 µM (active)	–
COc1cc(-c2ccc(N=C=O)c(OC)c2)ccc1N=C=O	–	0.858% [at 42.5 µM]
Cc1onc(-c2c(Cl)cccc2Cl)c1C(=O)N[C@@H]1C(=O)N2[C@@H]1SC(C)(C)[C@@H]2C(=O)O	–	4.46% [at 42.5 µM]
N#CC1(c2ccc(F)cc2)CCC(=O)CC1	–	-1.39% [at 42.5 µM]
Cc1ccc(-n2nc(C(C)(C)C)cc2NC(=O)Nc2ccc(OCCN3CCOCC3)c3ccccc23)cc1	7.5 µM (active)	–
CNc1ccc(O)cc1	30.6 µM (active)	–
CCCN(CCC)c1c([N+](=O)[O-])cc(C(F)(F)F)c(N)c1[N+](=O)[O-]	21.6 µM (active)	–
O=C1CCCCCN1SSN1CCCCCC1=O	–	-2.12%
Cc1cc(C2CCCCC2)n(O)c(=O)c1	–	-10.2% [at 42.5 µM]
CC1=C(C(=O)OC(C)C)C(c2cccc([N+](=O)[O-])c2)C(C(=O)OC2CN(C(c3ccccc3)c3ccccc3)C2)=C(N)N1 (stereo not given)	29.8 µM (active)	–
O=C1CCCc2c1cc1ccc3cccc4ccc2c1c34	31 µM (active)	–
O=C(OCC(COC(=O)c1ccccc1)(COC(=O)c1ccccc1)COC(=O)c1ccccc1)c1ccccc1	–	0.247%
Cc1ccc2oc(CN(Cc3ccccc3)C(=O)Nc3c(F)cc(F)cc3F)c(-c3ccc(Cl)cc3)c2c1	–	5.98%
CCCCCCCCCCCCc1ccc(O)cc1	43.3 µM (active)	–
Fc1ccc([C@@H]2CCNC[C@H]2COc2ccc3c(c2)OCO3)cc1	33.5 µM (active)	–
C=C(C)C(=O)OCC(O)COc1ccc(C(C)(C)c2ccc(OCC(O)COC(=O)C(=C)C)cc2)cc1 (stereo not given)	61.1 µM (active)	–
C=CC(=O)OCC(CO)(COCC(COC(=O)C=C)(COC(=O)C=C)COC(=O)C=C)COC(=O)C=C	9.57 µM (active)	–
O=C(O)c1c(Cl)cccc1Cl	–	6.34%
CC(C)(C)CC(C)(C)c1ccc(OCCOCC[N+](C)(C)Cc2ccccc2)cc1	27.3 µM (active) and 16.8 µM (active)	–
O=C(Nc1ccc(Oc2ccc(Cl)cc2)c(Cl)c1)c1cc(I)cc(I)c1O	11.9 µM (active)	–

Structure (SMILES)	Potency	activity change, negative = cytotoxicity
Oc1c(Cl)cc(Cl)c2cccnc12	4.73 µM (active)	–
CCCCCCCC/C=C\CCCCCCCCOCCO	28.2 µM (active)	–
CCCC(C)c1ccccc1O (stereo not given)	–	0.92%
C=C(C)C(=O)OCC[N+](C)(C)C	–	0.42%
Nc1c(Cl)cc(Cl)cc1Cl	–	-12.8%
CN(C)[C@@H]1C(=O)C(C(N)=O)=C(O)[C@@]2(O)C(=O)C3=C(O)c4c(O)ccc(Cl)c4[C@@H](O)[C@H]3C[C@@H]12	–	0.562% [at 42.5 µM]
CNC(=O)c1ccccc1	–	5.3%
Cc1cc(O)c2ccccc2c1O	13.3 µM (active)	–
Nc1ccc2c3c(cccc13)-c1ccccc1-2	49.1 µM (active)	–
N=C1C=CC(=C(c2ccc(N)cc2)c2ccc(N)cc2)C=C1	7.7 µM (active)	–
CCOc1nc2cccc(C(=O)OC(C)OC(=O)OC3CCCCC3)c2n1Cc1ccc(-c2ccccc2-c2nn[nH]n2)cc1 (stereo not given)	13.7 µM (active)	–
CCCCCCCC/C=C/CCCCCCCC1=NCCN1CCO	27.3 µM (active)	–
[Cl][Bi]([Cl])([c]1ccccc1)([c]1ccccc1)[c]1ccccc1	24.2 µM (active)	–
CC(C)(C)c1ccc(C(=O)CCCN2CCC(OC(c3ccccc3)c3ccccc3)CC2)cc1	18.8 µM (active)	–
O=c1c(-c2ccccc2)c1-c1ccccc1	–	0.667% [at 42.5 µM]
CCOC(=O)/C=C(C)/C=C/C=C(C)/C=C/c1c(C)cc(OC)c(C)c1C	–	7.68% [at 42.5 µM]
CN1CCN(CCC(=O)N2c3ccccc3Sc3ccc(C(F)(F)F)cc32)CC1	13.3 µM (active)	–
Clc1ccc(C(Cn2ccnc2)OCc2ccc(Sc3ccccc3)cc2)c(Cl)c1 (stereo not given)	–	-4.95% [at 42.5 µM]
C[C@H]1[C@H]2CC[C@H]3[C@@H]4CC=C5C[C@@H](N(C)C)CC[C@]5(C)[C@H]4CC[C@]23CN1C	–	0.0136% [at 42.5 µM]
CC(=O)OCC(C)OC(C)=O (stereo not given)	–	3.21%
